Screening data: PubChem, Broad Institute
In the library only some 6.8% were active in any assay of this set; here they are far more common.
Tcruzi prolif: T. cruzi proliferation inhibition; T. cruzi beta-gal in NIH3T3, GalScreen luminescence, 90 h; inhibition, % at 8.34 µM; 5.9% of 77,000 active; AID 624255;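 active = mean inhibition above about 93%, with at least 55% of replicates each passing it, limit read from the data, passing the limit was not always enough; inconclusive = only one of those two conditions holds; inactive = neither condition holds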
Pf Dd2 growth: P. falciparum Dd2 growth inhibition; SYBR Green, 72 h; stronger effect = lower value; activity change, % at 10 µM; 2.3% of 94,000 active; in the data active = activity change below about -80%; inconclusive = no clear call, values can overlap the other calls
C diff growth: C. difficile growth inhibition. Clostridium difficile clinical isolate growth, OD600, 24 h; stronger effect = lower value. 0.25% of 86,000 active. growth activity, negative = inhibition, % at 16 µg/mL (by protocol);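 active = mean growth activity at or below -80% and every replicate also at or below -80%; inconclusive = mean at or below -80% but some replicate above -80%; inactive = mean growth activity above -80%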;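 also: 0% = DMSO wells and -100% = levofloxacin 16 µg/mL wells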
The depositor's hits bear a star; ? = inconclusive; nt = no result shown; ! = not confirmed by another sample.

SMILES	Tcruzi prolif	Pf Dd2 growth	C diff growth
O=C(N[C@H]1CC[C@H](CCNC(=O)C2CC2)O[C@H]1CO)c1ccncc1	nt	nt	0
Cc1ccccc1-c1ccc(C2[C@@H]3CN(Cc4cccnc4)C[C@H]2N3)cc1 (stereo partly drawn)	nt	-90*!	-6
C[C@H](CO)N1C[C@H](C)[C@@H](CN(C)Cc2ccc(Oc3ccccc3)cc2)Oc2ccc(NC(=O)Nc3ccccc3)cc2C1=O	56	-4	8
CO[C@@H]1CN(C)C(=O)c2ccc(NC(=O)c3cc(C)on3)cc2OC[C@@H](C)N(C(=O)C2CC2)C[C@H]1C	66	nt	nt
COc1ccc(C#Cc2cnc3c(c2)C(=O)N([C@@H](C)CO)C[C@@H](C)[C@H](CN(C)C(C)=O)O3)cc1	19	-13	-1
O=S(=O)(c1ccccc1)N1CC[C@H]2[C@H](CO)Nc3ccc(C#Cc4ccccc4F)cc3[C@H]21	nt	-19	0
C[C@@H]1CN([C@H](C)CO)C(=O)c2cccc(NC(=O)CCCCCC(=O)Nc3ccccc3N)c2O[C@H]1CN(C)S(=O)(=O)c1cccs1	nt	-48	2
Cc1ccc(S(=O)(=O)N(C)C[C@H]2Oc3c(NC(=O)CCCCCC(=O)Nc4ccccc4N)cccc3C(=O)N([C@@H](C)CO)C[C@H]2C)cc1	nt	-91*	4
C[C@@H]1CN([C@@H](C)CO)C(=O)c2cc(N(C)C)ccc2O[C@@H](C)CCCCO[C@H]1CN(C)C	28	20	-2
COc1ccccc1CNC(=O)C[C@H]1C[C@H]2c3cc(NC(=O)Cc4ccncc4)ccc3O[C@H]2[C@H](CO)O1	-10	-87*	0
COc1ccc2c3c(n(C)c2c1)[C@@H](CO)N(C(C)=O)CC31CN(C(=O)NC(C)C)C1	nt	-22	nt
COc1ccc(S(=O)(=O)N[C@@H]2CC[C@H](CCn3cc(-c4ccccc4F)nn3)O[C@@H]2CO)cc1	12	-92*	-1
COc1ccc(S(=O)(=O)Nc2ccc3c(c2)C(=O)N([C@@H](C)CO)C[C@@H](C)[C@H](CN(C)S(C)(=O)=O)O3)cc1	-6	10	5
C[C@H]1CN([C@@H](C)CO)C(=O)c2cccc(NC(=O)C3CCCCC3)c2O[C@H]1CN(C)Cc1ccc(-c2ccccc2)cc1	-77	-23	15
Cc1ccc(-c2ccc(C3[C@@H]4CN(S(=O)(=O)c5ccc(C)cc5)C[C@H]3N4)cc2)cc1 (stereo partly drawn)	nt	-21	-97*
COc1ccccc1CN1CC[C@@H]2[C@H](CO)Nc3ccc(C#Cc4ccccc4)cc3[C@@H]21	-16	-51	-99*
COc1ccc(NC(=O)N(C)C[C@H]2Oc3ccc(NC(=O)NC4CCCCC4)cc3CC(=O)N([C@@H](C)CO)C[C@H]2C)cc1	13	-8	-1
O=C(C[C@H]1CC[C@@H]2[C@H](COC[C@H](O)CN2Cc2cccc(C(F)(F)F)c2)O1)NCc1ccccc1	37	-2	8
C[C@@H]1CN([C@@H](C)CO)C(=O)c2cc(-c3cccnc3)cnc2O[C@@H]1CN(C)C(=O)Cc1cccnc1	30	-16	1
CCC(=O)N1[C@H](CO)[C@H](c2ccc(-c3ccccc3OC)cc2)[C@@H]1CNC(C)=O	nt	16	3
C[C@@H]1CN([C@@H](C)CO)S(=O)(=O)c2ccc(C3=CCCC3)cc2O[C@H]1CN(C)C(=O)C1CC1	31	-51	nt
CNC[C@H]1Oc2cc(-c3cncnc3)ccc2S(=O)(=O)N([C@H](C)CO)C[C@@H]1C	80	nt	1
C[C@@H]1CCCCO[C@H](CN(C)Cc2ccncc2)[C@@H](C)CN([C@@H](C)CO)C(=O)c2cc(NS(=O)(=O)c3cccs3)ccc2O1	9	-18	2
C[C@H]1CN([C@@H](C)CO)C(=O)c2cccc(NS(=O)(=O)c3ccc(Cl)cc3)c2O[C@H]1CN(C)C(=O)Nc1ccc(F)cc1	58	-12	3
C[C@@H]1CN([C@@H](C)CO)C(=O)c2cccc(NC(=O)C3CC3)c2O[C@H]1CN(C)Cc1ccc(-c2ccccc2)cc1	59	-89*	12
SMILES	Tcruzi prolif	Pf Dd2 growth	C diff growth
C[C@@H]1CN([C@H](C)CO)C(=O)c2cccc(NC(=O)c3ccc(-c4nccs4)cc3)c2O[C@H]1CN(C)Cc1ccc(C(=O)Nc2ccccc2N)cc1	72	-91*	5
C[C@H]1CN([C@@H](C)CO)C(=O)Cc2cc(NC(=O)Nc3ccc(C(F)(F)F)cc3)ccc2O[C@H]1CN(C)CC1CCCCC1	23	-16	42
COc1ccc(-c2ccc([C@H]3[C@H](CO)N4CCCCN(C(=O)c5ccc(F)cc5)C[C@@H]34)cc2)cc1	85	-45	7
C[C@@H]1CN([C@@H](C)CO)C(=O)c2cccc(NC(=O)c3nc4ccccc4s3)c2O[C@H]1CN(C)C(=O)NC1CCCCC1	0	-89*	nt
CCCC#Cc1cnc2c(c1)C(=O)N([C@@H](C)CO)C[C@H](C)[C@@H](CN(C)S(=O)(=O)c1ccccc1)O2	79	-60	-14
Cc1ccc(S(=O)(=O)Nc2ccc3c(c2)C(=O)N([C@@H](C)CO)C[C@@H](C)[C@@H](CN(C)C(=O)CCC(F)(F)F)OCCCC[C@@H](C)O3)cc1	55	4	nt
COc1ccc(CN(C)C[C@@H]2Oc3ccc(NC(=O)CCCCCC(=O)Nc4ccccc4N)cc3CC(=O)N([C@H](C)CO)C[C@@H]2C)cc1	nt	-85*	2
CCC(=O)N1C[C@H](O)COC[C@@H]2O[C@@H](CC(=O)NCC3CCCCC3)CC[C@H]21	75	-11	0
C[C@@H]1CCCCO[C@@H](CN(C)Cc2ccc(Cl)c(Cl)c2)[C@H](C)CN([C@H](C)CO)C(=O)c2cc(NS(=O)(=O)c3ccc(F)cc3)ccc2O1	87	-84*	14
C[C@H]1CN([C@@H](C)CO)C(=O)c2cc(-c3cccc(F)c3)cnc2O[C@@H]1CN(C)Cc1ccccn1	nt	12	-4
C[C@@H]1CCCCO[C@H](CN(C)CC2CCCCC2)[C@@H](C)CN([C@H](C)CO)C(=O)c2cc(NC(=O)Cc3ccccc3)ccc2O1	44	-84*	28
COCC(=O)Nc1ccc2c(c1)OC[C@H](C)N(Cc1ccncc1)C[C@H](C)[C@@H](OC)CN(C)C2=O	nt	-85*	6
O=C(C[C@H]1C[C@@H]2c3cc(NC(=O)Nc4ccccc4)ccc3O[C@@H]2[C@H](CO)O1)NCc1ccccc1	32	-88*	1
COc1ccccc1CN1C[C@@H]2N[C@H](C1)C2c1ccc(-c2ccc(C#N)cc2)cc1 (stereo partly drawn)	nt	-82*!	2
COc1ccc(CN2CC3(CCN(C(=O)C4CC4)CC3)c3c(n(C)c4cc(OC)ccc34)[C@H]2CO)cc1	nt	-17	14
CCC(=O)Nc1ccc2c(c1)C(=O)N(C)C[C@@H](OC)[C@@H](C)CN(C(=O)CN1CCOCC1)[C@H](C)CO2	-6	nt	nt
CCCNC(=O)N1CC2(C1)[C@@H](c1ccccc1)[C@@H](CO)N2Cc1ccccn1	nt	11	7
C/C=C/c1ccc([C@@H]2[C@@H](CO)N(C(=O)C3CC3)[C@H]2CN(CC)C(C)=O)cc1	42	6	9
C[C@@H]1CCCCO[C@H](CN(C)Cc2ccccc2)[C@H](C)CN([C@H](C)CO)C(=O)c2cc(NC(=O)Nc3cccc4ccccc34)ccc2O1	nt	4	-4
